Data reported in PubChem BioAssay (EPA / NIEHS).
Records with an inconclusive call do not appear. Calls of active or inactive are those of the source. How the source made its calls, unless noted: active means hit-call score of the fitted dose curve at least 0.9, where 1 is the maximum; inactive means score below 0.9.

How the values were obtained:
[1] = CCTE_Harrill_HTTr_Viability_MCF7: CCTE's 6-hour Cell Viability Assessment for the High-Throughput Transcriptomics (HTTr) Platform, in MCF-7 cells cultured in DMEM + 10% fetal bovine serum, Harrill Lab (AID 2284010)
How it was run: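 Viability measured through PI dye exclusion by high-content imaging at 6 h post-dosing.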

[2] = CCTE_Harrill_HTTr_Apoptosis_MCF7: CCTE's 6-hour Apoptosis Assessment for the High-Throughput Transcriptomics (HTTr) Platform, in MCF-7 cells cultured in DMEM + 10% fetal bovine serum, Harrill Lab (AID 2284011)
How it was run: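 MCF-7 cells in DMEM + 10% FBS exposed 6 h to chemicals over an eight-point dilution series. Caspase-3/7 activation imaged by high-content CellEvent Green staining; fitted bidirectionally versus DMSO.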

[3] = CCTE_Harrill_HTTr_CellCount_MCF7: CCTE's Cell Proliferation Assessment for the High-Throughput Transcriptomics (HTTr) Platform, Harrill Lab (AID 2284012; active means hit-call score of the fitted dose curve at least 0.9, where 1 is the maximum;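 further: count of Hoechst-stained nuclei per well by high-content imaging in MCF-7 cells; cells exposed to compound for six hours; intended direction is loss of nuclei count meaning fewer cells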)
How it was run: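 Nuclei counting (Hoechst, high content imaging) in MCF-7 after a 6 h treatment at eight concentrations. Activity fitted bidirectionally, DMSO as negative control.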

[4] = CCTE_Shafer_MEA_acute_firing_rate_mean: CCTE's Neural Acute Assay for Mean Firing Rate, Shafer Lab (AID 2284009);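 further: analyzed for loss of signal so actives lower firing rate relative to DMSO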
How it was run: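 Rat primary cortical neurons on 48-well MEA plates, dosed at 0.03-40 uM on DIV 13 or 15; 40 min spontaneous activity recorded at 37 C before and after compound. Spike rate per electrode averaged per well, expressed as percent change from baseline.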

[5] = CCTE_Shafer_MEA_acute_burst_number: CCTE's Neural Acute Assay for Single-Electrode Bursts, Shafer Lab (AID 2284013)
How it was run: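 Primary rat cortical neurons on 16-electrode MEA wells, treated on DIV 13 or 15 with compound at 0.03-40 uM. Single-electrode burst count from 40-min recordings at 37 C before and after exposure; percent change from baseline per well, DMSO negative control.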

[6] = CCTE_Shafer_MEA_acute_burst_duration_mean: CCTE's Neural Acute Assay for Mean Burst Duration, Shafer Lab (AID 2284014);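 further: hits are decreases in mean burst duration relative to DMSO controls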
How it was run: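 Rat primary cortical neurons on 48-well MEA, treated at DIV 13 or 15 with 0.03-40 uM in at least 3 wells. Value is percent change in mean burst duration, comparing 40 min recordings at 37 C before and during exposure.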

[7] = CCTE_Shafer_MEA_acute_interburst_interval_mean: CCTE's Neural Acute Assay for Mean Interburst Interval, Shafer Lab (AID 2284016);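 further: percent change of mean interburst interval versus each well's own pre-dose baseline; curves fitted for decrease in interburst interval relative to DMSO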
How it was run: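 Percent change in mean single-electrode interburst interval was calculated per well from 40 min recordings before and after compound (0.03-40 uM). Recordings were made at 37 C on rat cortical cultures at DIV 13 or 15, with spikes detected at 8x rms threshold.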

[8] = CCTE_Shafer_MEA_acute_burst_percentage_mean: CCTE's Neural Acute Assay for Percentage of Spikes in a Burst, Shafer Lab (AID 2284017);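 on AC50: curve fitted for loss of signal so potency reflects decreased burst percentage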
How it was run: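 Well-level mean burst percentage from a 40-min recording after compound (0.03-40 uM) expressed as percent change from a 40-min baseline at 37C. Cultures: primary rat cortical neurons on MEA, dosed on DIV 13 or 15; fitted downward relative to DMSO.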

[9] = CCTE_Shafer_MEA_acute_burst_percentage_std: CCTE's Neural Acute Assay for Standard Deviation of Burst Percentage, Shafer Lab (AID 2284018);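 further: fitted in the negative direction so actives lower burst percentage SD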
How it was run: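 Rat primary cortical neurons on 48-well MEAs, DIV 13 or 15, 37 C. 40-min baseline then 40-min recording with compound (0.03-40 uM); well-level SD of per-electrode burst spike percentage, expressed as percent change from baseline.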

[10] = CCTE_Shafer_MEA_acute_per_network_burst_spike_number_mean: CCTE's Neural Acute Assay for Average Number of Spikes in a Network Burst, Shafer Lab (AID 2284019);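 on AC50: curve fitted for loss of signal so actives reduce spikes per network burst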
How it was run: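 Rat primary cortical neurons on 48-well MEA at DIV 13 or 15, 37 C; compounds 0.03-40 uM, at least three wells each. 40-min baseline then 40-min exposure recording; percent change in mean spikes per network burst.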

Measured: AC50

CCCCCC(C)OC(=O)COc1ccc(Cl)c2cccnc12 (configuration not stated)
inactive: [1] | [2] | [3]

CCC(C)c1ccccc1O (configuration not stated)
inactive: [1] | [3] | [6] | [7] | [9] | [10]
active: [4] 2060 nM | [5] 2440 nM | [8] 7610 nM

CCCCCCCCCCCCOS(=O)(=O)O
inactive: [1] | [2] | [3]

NC(=NCCCCCCN=C(N)/N=C(\N)Nc1ccc(Cl)cc1)/N=C(\N)Nc1ccc(Cl)cc1
active: [1] 70000 nM

CC(=O)Nc1ccc(O)cc1
inactive: [4] | [1] | [3] | [5] | [6] | [8] | [9] | [10]

Cc1[nH]nc2c1N=C(c1ccccc1Cl)c1cc([N+](=O)[O-])ccc1N2
inactive: [1] | [2] | [3]

O=C(NCc1ncc(C(F)(F)F)cc1Cl)c1c(Cl)cccc1Cl
inactive: [1] | [2]

Oc1c(Cl)cc(Cl)cc1Sc1cc(Cl)cc(Cl)c1O
inactive: [4] | [1] | [3] | [5] | [6] | [7] | [9] | [10]
active: [8] 7110 nM

CCCCCCCCCC=CCC1CC(=O)OC1=O (configuration not stated)
inactive: [1] | [2]

Oc1ccc(Cc2ccccc2O)cc1
inactive: [6] | [7] | [8] | [9] | [10]
active: [4] 0.868 nM | [5] 23.6 nM

OCC(CO)(CBr)CBr
inactive: [4] | [1] | [3] | [5] | [6] | [7] | [8] | [9] | [10]

CN(Cc1cnc2nc(N)nc(N)c2n1)c1ccc(C(=O)N[C@@H](CCC(=O)O)C(=O)O)cc1
inactive: [1]

Brc1ccc(Oc2ccc(Br)cc2Br)cc1
inactive: [1] | [2] | [3]

N=C(N)c1ccc(OCCCCCOc2ccc(C(=N)N)cc2)cc1
inactive: [4] | [1] | [2] | [3] | [5] | [6] | [7] | [10]
active: [8] 26900 nM | [9] 31800 nM

CCCCCCCCCCCC(=O)O
inactive: [1] | [2] | [3]

O=C(CCCN1CCC(O)(c2ccc(Cl)cc2)CC1)c1ccc(F)cc1
active: [4] 1780 nM | [10] 451 nM
inactive: [1] | [2] | [3] | [5] | [6] | [7] | [8] | [9]

CC(C)(O)C(=O)c1ccccc1
inactive: [1] | [2]

CCCCC(CC)C(=O)O (configuration not stated)
inactive: [1] | [2] | [3]

CC(=O)Nc1ccc(S(N)(=O)=O)cc1
inactive: [1] | [2] | [3]

CCCCCCCCCCCCCCCCCC[N+](C)(C)Cc1ccccc1
inactive: [1] | [3]

Cc1cncc(C)c1
inactive: [1] | [2] | [3]

CS(=O)(=O)c1ccc([C@@H](CC2CCCC2)C(=O)Nc2cnccn2)cc1Cl
inactive: [1] | [3]

Cc1cccc2c1ccc1ccccc12
inactive: [1] | [2] | [3]

CC1CCC(CO)CC1 (configuration not stated)
inactive: [1] | [3]

CC(C)(C)c1ccc(CCC=O)cc1
inactive: [1] | [2] | [3]

CNNCc1ccc(C(=O)NC(C)C)cc1
inactive: [1] | [2] | [3]

O=C(c1ccccc1)c1ccccc1
inactive: [1] | [3]

CCCCCCCCCCCCOC(=O)c1cc(O)c(O)c(O)c1
inactive: [1] | [2] | [3]

COC1=CC(=O)C[C@@H](C)[C@]12Oc1c(Cl)c(OC)cc(OC)c1C2=O
inactive: [1] | [3]

CC(C)(C)C1CCCCC1O (configuration not stated)
inactive: [1] | [3]

Nc1ccn([C@@H]2O[C@H](CO)[C@@H](O)C2O)c(=O)n1 (some centres not stated)
inactive: [1] | [3]

C[C@]12CC[C@@H]3c4ccc(O)cc4CC[C@H]3[C@@H]1CC[C@@H]2OC(=O)CCC1CCCC1
inactive: [1] | [2] | [3]

CCC(=O)O
inactive: [1] | [2] | [3]

Cc1cc(Cc2cc(C)cc(C(C)(C)C)c2O)c(O)c(C(C)(C)C)c1
inactive: [1] | [3]

CCCCCCCCCCCCCCC
inactive: [1] | [3]

CC(O)COc1ccccc1 (configuration not stated)
inactive: [1] | [2] | [3]

C=Cc1ccc(O)c(OC)c1
inactive: [1] | [2] | [3]

O=c1cc(-c2ccccc2)oc2ccc3ccccc3c12
inactive: [1] | [3]

CCCCCCCCC(C)=O
inactive: [1] | [3]

Cc1ccccc1C(OCCN(C)C)c1ccccc1 (configuration not stated)
inactive: [1] | [3]

CC1=CC(=O)c2ccccc2C1=O
inactive: [1] | [2] | [3]

CC1COCc2cc3c(cc21)C(C)(C)C(C)C3(C)C (configuration not stated)
inactive: [1] | [3]
